Holding throughout (experiment): DAPPL (digital affinity profiling via proximity ligation, sequencing); 10 mM Tris-HCl pH 7.5, 50 mM NaCl, 1 mM DTT, 4% glycerol, room temperature, 30 min; GST-TFs on glutathione beads, 16-mer random dsDNA library, 0.1% formaldehyde crosslink after washing; high values mean tight binding
One assay deals with T1, FLI1 (Homo sapiens, UniProt Q01543 1-452).
T1 sequence: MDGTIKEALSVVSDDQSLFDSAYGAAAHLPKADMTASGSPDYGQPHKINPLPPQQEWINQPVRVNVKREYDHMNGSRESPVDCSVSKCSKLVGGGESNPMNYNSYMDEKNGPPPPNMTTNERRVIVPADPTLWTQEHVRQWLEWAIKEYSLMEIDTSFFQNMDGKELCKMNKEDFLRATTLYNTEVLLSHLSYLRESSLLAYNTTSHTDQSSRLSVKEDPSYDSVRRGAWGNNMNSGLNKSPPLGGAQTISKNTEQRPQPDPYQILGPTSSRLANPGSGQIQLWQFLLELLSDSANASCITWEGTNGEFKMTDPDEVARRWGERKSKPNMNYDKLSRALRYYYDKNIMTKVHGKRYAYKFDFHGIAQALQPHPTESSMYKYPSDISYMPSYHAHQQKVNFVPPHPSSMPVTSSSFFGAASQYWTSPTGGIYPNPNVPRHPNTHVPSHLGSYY
The settings on record: protein: recombinant; tags: N-terminal GST; dsDNA, one strand shown. Summed up: (§1)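 In yeast, human transcription factors were expressed with a GST fusion, then pulled down on glutathione beads and given DNA barcodes. Pooled with a tag-only sample, they were exposed to 200 nmole of a 16-mer random double-stranded DNA library (Tris/NaCl/DTT/glycerol buffer, room temperature, 30 min), washed, crosslinked with 0.1% formaldehyde, proximity-ligated using BsaI/T4 ligase for 1 h at 37 °C, PCR-amplified and read on an Illumina NextSeq500. Each hexamer's frequency of reads for a factor, divided by the matching frequency for the tag-only sample, gives the binding signal.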

The target in a further assay is T2, ELK1 (Homo sapiens, UniProt P19419 1-428).
T2 sequence: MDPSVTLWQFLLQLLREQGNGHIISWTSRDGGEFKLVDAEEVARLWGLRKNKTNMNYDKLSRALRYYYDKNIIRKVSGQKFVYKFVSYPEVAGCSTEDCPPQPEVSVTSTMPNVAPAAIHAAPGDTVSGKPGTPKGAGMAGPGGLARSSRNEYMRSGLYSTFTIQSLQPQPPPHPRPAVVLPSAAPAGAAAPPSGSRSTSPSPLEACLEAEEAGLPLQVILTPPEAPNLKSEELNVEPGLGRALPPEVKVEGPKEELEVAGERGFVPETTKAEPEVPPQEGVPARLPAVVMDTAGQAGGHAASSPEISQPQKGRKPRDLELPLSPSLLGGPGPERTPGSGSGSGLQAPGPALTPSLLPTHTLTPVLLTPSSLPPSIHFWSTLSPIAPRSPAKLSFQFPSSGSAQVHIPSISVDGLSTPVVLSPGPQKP
The settings on record: protein: recombinant; tags: N-terminal GST; dsDNA, one strand shown. The method in brief:
as §1

The target in the next assay is T3, GABPA (Homo sapiens, UniProt Q06546 1-454).
T3 sequence: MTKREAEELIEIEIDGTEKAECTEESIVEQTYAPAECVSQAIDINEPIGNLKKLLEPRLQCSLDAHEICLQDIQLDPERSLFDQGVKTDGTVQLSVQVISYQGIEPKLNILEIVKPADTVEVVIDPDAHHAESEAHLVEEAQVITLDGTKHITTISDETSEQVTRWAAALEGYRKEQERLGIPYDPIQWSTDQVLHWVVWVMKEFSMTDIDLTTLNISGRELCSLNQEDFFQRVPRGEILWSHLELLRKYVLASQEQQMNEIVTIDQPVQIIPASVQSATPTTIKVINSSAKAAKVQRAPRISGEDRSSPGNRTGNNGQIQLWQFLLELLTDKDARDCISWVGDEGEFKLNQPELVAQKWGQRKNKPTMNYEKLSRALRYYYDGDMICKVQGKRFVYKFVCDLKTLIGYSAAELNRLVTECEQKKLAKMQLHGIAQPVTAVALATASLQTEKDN
As to conditions: protein: recombinant; tags: N-terminal GST; dsDNA, one strand shown. Summed up: as §1

A further assay deals with T4, ERG (Homo sapiens, UniProt P11308 1-479).
T4 sequence: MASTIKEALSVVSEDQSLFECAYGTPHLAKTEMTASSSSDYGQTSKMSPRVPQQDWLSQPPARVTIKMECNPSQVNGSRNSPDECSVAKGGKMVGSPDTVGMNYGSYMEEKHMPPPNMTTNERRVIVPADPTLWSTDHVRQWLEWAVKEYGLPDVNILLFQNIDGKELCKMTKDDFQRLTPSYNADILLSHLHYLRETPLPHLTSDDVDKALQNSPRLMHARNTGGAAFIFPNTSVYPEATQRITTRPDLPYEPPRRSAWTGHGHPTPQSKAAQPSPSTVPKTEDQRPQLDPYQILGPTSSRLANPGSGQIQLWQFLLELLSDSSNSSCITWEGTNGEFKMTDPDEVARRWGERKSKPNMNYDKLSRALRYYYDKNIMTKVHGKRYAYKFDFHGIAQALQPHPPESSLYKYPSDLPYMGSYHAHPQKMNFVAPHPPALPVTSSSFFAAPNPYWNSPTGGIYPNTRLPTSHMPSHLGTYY
The settings on record: protein: recombinant; tags: N-terminal GST; dsDNA, one strand shown. The method in brief:
as §1

The target in the next assay is ELF1 (Homo sapiens, UniProt P32519 1-619). As to conditions: protein: recombinant; tags: N-terminal GST; dsDNA, one strand shown. Summed up:
as §1

For another assay, the target named is T5, EHF (Homo sapiens, UniProt Q9NZC4 1-300).
T5 sequence: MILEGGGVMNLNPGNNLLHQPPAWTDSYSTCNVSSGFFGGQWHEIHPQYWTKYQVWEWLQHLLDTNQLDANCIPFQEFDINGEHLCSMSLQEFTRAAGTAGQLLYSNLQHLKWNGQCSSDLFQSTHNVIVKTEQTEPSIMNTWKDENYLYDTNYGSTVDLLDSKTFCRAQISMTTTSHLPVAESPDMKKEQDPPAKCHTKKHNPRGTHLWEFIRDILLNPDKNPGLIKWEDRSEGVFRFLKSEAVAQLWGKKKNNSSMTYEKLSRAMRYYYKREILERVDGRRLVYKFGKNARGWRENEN
The settings on record: protein: recombinant; tags: N-terminal GST; dsDNA, one strand shown. The method in brief:
as §1

The next assay addresses SPI1 (Homo sapiens, UniProt P17947 1-270). As to conditions: protein: recombinant; tags: N-terminal GST; dsDNA, one strand shown. The method in brief:
as §1

Another assay deals with SPIB (Homo sapiens, UniProt Q01892 1-262). As to conditions: protein: recombinant; tags: N-terminal GST; dsDNA, one strand shown. The method in brief: as §1
A further assay addresses T6, ELK3 (Homo sapiens, UniProt P41970 1-407).
T6 sequence: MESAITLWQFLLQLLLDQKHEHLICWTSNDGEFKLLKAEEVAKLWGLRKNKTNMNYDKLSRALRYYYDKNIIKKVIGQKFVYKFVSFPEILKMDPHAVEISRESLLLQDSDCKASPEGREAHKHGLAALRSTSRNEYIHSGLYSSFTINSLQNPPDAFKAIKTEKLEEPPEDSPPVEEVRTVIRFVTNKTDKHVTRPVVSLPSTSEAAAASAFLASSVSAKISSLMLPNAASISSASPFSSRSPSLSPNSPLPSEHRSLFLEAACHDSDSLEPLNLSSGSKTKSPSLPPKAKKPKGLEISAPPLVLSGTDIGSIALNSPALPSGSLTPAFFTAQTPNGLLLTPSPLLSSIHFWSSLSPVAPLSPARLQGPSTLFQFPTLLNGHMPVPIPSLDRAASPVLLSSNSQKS
The settings on record: protein: recombinant; tags: N-terminal GST; dsDNA, one strand shown. Summed up:
as §1

In the next assay the target is T7, FEV (Homo sapiens, UniProt Q99581 1-238).
T7 sequence: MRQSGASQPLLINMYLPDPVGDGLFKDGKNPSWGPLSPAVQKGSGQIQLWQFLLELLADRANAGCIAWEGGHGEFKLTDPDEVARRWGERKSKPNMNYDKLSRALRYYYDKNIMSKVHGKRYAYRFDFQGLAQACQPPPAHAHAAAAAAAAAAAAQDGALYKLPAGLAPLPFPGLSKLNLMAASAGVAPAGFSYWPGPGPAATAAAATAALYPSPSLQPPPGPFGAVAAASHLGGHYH
As to conditions: protein: recombinant; tags: N-terminal GST; dsDNA, one strand shown. Summed up:
as §1

The next assay concerns the target ETV5 (Homo sapiens, UniProt P41161 1-510). The settings on record: protein: recombinant; tags: N-terminal GST; dsDNA, one strand shown. The method in brief:
as §1

A further assay deals with HSF1 (Homo sapiens, UniProt Q00613 1-529). As to conditions: protein: recombinant; tags: N-terminal GST; chain copies: 3; dsDNA, one strand shown. Summed up: as §1
Another assay concerns the target T8, SPIC (Homo sapiens, UniProt Q8N5J4 1-248).
T8 sequence: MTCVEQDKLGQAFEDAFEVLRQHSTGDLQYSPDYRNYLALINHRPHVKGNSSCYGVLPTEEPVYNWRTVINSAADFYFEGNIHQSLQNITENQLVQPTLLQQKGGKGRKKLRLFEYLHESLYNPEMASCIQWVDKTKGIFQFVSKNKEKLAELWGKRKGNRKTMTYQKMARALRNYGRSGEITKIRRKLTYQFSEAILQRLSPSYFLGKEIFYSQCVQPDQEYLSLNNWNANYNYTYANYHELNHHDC
The settings on record: protein: recombinant; tags: N-terminal GST; dsDNA, one strand shown. Summed up: as §1

For another assay, the target named is ELF4 (Homo sapiens, UniProt Q99607 1-663). As to conditions: protein: recombinant; tags: N-terminal GST; dsDNA, one strand shown. The method in brief:
as §1

In another assay the target is T9, ELK4 (Homo sapiens, UniProt P28324-2 1-405).
T9 sequence: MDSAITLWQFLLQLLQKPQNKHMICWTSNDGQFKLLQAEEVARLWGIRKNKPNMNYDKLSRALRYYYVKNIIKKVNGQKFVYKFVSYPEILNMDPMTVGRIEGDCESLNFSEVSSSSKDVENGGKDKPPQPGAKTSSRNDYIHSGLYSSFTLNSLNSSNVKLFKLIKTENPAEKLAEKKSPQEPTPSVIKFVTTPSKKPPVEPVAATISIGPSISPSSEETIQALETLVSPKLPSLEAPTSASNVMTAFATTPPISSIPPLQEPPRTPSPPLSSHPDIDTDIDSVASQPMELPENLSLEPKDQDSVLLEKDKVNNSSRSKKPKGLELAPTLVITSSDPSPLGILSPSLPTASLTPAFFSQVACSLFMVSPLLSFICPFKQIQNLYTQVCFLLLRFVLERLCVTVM
As to conditions: protein: recombinant; tags: N-terminal GST; dsDNA, one strand shown. The method in brief: as §1

A further assay concerns the target T10, ETV2 (Homo sapiens, UniProt O00321 1-342).
T10 sequence: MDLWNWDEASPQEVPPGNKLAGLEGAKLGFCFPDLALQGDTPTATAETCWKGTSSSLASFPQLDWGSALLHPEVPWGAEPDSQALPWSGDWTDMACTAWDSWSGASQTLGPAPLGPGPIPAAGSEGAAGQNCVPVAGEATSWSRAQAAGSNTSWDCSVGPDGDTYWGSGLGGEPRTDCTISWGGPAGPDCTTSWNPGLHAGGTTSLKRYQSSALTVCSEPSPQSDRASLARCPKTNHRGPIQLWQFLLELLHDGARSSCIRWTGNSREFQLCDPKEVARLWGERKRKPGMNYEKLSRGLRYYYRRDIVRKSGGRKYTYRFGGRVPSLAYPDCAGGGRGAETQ
The settings on record: protein: recombinant; tags: N-terminal GST; dsDNA, one strand shown. Summed up: as §1

The target in a further assay is T11, ELF3 (Homo sapiens, UniProt P78545 1-371).
T11 sequence: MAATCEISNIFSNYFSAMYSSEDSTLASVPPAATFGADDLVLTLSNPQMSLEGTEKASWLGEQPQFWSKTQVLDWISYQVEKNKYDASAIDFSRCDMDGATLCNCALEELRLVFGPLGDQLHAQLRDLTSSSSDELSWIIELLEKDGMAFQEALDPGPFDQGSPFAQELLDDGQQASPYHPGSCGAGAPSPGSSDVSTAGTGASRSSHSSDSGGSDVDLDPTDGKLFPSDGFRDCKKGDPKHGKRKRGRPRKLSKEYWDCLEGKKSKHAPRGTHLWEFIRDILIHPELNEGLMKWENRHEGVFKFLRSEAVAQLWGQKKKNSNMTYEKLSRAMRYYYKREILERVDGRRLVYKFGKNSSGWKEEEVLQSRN
The settings on record: protein: recombinant; tags: N-terminal GST; dsDNA, one strand shown. The method in brief: as §1

Another assay concerns the target CRX (Homo sapiens, UniProt O43186 1-299). As to conditions: protein: recombinant; tags: N-terminal GST; dsDNA, one strand shown. The method in brief:
as §1

The target of the next assay is ETV1 (Homo sapiens, UniProt P50549 1-477). As to conditions: protein: recombinant; tags: N-terminal GST; dsDNA, one strand shown. The method in brief:
as §1

Consider 1 sequence from PMC7862700, “An all-to-all approach to the identification of sequence-specific readers for epigenetic DNA modifications on cytosine”.

Sequence of HSF1 (Q00613 whole entry): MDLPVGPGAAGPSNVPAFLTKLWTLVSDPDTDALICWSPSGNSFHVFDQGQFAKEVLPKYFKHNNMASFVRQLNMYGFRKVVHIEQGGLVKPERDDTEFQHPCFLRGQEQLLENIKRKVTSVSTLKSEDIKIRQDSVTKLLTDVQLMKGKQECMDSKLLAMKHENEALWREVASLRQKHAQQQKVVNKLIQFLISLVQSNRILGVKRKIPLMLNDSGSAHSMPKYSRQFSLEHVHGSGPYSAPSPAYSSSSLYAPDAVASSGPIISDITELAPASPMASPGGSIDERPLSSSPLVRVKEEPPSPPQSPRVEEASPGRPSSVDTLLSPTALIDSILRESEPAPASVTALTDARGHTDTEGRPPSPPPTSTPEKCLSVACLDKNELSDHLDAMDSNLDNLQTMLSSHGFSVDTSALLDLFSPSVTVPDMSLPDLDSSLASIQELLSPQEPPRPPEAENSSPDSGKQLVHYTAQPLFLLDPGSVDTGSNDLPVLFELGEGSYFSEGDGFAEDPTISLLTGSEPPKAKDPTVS
Sequence of ELF4 (Q99607 whole entry): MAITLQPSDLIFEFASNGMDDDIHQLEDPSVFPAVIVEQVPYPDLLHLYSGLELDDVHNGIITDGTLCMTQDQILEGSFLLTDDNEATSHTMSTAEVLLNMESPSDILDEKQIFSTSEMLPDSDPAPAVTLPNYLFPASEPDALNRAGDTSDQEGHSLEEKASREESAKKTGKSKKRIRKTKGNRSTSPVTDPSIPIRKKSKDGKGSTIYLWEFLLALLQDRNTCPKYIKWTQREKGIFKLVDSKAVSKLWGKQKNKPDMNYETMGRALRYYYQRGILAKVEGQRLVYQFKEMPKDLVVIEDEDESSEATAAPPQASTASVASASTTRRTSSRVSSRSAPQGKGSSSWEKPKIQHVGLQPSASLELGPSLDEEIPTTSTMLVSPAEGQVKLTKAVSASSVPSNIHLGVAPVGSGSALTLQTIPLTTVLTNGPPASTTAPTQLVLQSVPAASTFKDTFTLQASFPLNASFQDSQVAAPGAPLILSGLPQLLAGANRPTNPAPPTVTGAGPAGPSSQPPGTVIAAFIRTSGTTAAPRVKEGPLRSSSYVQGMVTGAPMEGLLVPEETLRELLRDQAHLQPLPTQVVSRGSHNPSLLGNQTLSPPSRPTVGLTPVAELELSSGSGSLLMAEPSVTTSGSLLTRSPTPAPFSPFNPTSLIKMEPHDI
Sequence of ELF1 (P32519 whole entry): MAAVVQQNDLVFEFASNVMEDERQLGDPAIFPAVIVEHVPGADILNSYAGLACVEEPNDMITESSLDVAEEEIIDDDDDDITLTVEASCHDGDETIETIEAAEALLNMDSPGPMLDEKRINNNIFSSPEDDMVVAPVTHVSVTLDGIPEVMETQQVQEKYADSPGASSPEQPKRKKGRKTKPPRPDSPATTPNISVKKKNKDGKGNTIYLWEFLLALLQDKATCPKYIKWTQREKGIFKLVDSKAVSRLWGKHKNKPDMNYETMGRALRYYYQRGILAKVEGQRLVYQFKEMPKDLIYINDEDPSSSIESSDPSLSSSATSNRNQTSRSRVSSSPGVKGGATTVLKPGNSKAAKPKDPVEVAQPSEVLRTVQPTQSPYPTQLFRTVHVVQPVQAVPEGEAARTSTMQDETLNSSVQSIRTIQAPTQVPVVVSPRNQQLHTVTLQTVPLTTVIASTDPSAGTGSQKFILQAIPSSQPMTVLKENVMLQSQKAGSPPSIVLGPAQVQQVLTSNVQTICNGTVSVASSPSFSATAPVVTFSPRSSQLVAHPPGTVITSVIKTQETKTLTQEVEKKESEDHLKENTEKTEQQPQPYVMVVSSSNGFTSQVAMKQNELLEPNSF
Sequence of SPIB (Q01892 whole entry): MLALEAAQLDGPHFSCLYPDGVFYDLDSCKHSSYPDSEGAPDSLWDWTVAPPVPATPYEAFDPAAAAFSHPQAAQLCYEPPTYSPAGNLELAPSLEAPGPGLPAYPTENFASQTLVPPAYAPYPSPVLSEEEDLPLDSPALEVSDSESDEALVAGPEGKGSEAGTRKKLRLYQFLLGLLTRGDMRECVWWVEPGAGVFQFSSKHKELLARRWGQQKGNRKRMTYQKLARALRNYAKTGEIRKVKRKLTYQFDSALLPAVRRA
Sequence of CRX (O43186 whole entry): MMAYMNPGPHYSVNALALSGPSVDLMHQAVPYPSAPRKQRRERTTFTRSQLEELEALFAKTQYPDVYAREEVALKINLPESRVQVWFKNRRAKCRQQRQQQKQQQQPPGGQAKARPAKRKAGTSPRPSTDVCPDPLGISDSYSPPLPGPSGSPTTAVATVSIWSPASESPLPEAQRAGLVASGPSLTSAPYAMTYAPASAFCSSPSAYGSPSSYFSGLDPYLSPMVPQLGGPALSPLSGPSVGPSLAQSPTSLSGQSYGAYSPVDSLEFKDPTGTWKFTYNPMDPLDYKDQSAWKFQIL
Sequence of ETV1 (P50549 whole entry): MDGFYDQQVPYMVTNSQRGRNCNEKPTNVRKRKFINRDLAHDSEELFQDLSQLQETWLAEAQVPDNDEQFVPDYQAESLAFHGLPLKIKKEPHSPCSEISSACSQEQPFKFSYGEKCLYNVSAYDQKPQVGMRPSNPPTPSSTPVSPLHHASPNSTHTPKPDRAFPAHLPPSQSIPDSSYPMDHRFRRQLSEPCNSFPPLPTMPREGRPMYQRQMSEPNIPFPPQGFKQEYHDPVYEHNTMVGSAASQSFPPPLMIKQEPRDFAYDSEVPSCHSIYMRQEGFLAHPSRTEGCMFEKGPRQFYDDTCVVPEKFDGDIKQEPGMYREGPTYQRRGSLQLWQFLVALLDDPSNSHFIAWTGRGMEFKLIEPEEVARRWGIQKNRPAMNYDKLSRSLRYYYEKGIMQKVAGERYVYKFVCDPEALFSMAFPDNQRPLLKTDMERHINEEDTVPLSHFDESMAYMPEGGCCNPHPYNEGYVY
Sequence of ETV5 (P41161 whole entry): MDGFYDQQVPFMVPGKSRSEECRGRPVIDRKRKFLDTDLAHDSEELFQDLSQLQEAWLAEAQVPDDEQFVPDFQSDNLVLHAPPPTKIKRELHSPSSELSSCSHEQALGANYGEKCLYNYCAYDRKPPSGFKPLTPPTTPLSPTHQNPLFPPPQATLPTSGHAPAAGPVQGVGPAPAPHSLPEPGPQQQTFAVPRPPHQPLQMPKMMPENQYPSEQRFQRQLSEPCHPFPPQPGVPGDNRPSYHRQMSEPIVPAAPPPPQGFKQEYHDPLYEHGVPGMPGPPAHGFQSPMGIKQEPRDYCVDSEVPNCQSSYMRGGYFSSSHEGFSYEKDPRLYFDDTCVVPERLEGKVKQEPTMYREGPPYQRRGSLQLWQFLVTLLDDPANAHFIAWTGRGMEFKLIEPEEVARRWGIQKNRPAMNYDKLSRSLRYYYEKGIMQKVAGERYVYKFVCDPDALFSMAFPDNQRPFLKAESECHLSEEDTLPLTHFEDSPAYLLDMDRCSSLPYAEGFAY

For AGAAAT, the binding signal is 1.05 fold enrichment (6-mer frequency, TF over GST control) in the assay with FLI1; 1.13 fold enrichment (6-mer frequency, TF over GST control) with ELK1; 1.17 fold enrichment (6-mer frequency, TF over GST control) with GABPA; 1.1 fold enrichment (6-mer frequency, TF over GST control) with ERG; 1.15 fold enrichment (6-mer frequency, TF over GST control) in the assay with ELF1; 1.16 fold enrichment (6-mer frequency, TF over GST control) with EHF. The binding signal is 1.16 fold enrichment (6-mer frequency, TF over GST control) in the assay with SPI1; 1.11 fold enrichment (6-mer frequency, TF over GST control) in the assay with SPIB; 1.2 fold enrichment (6-mer frequency, TF over GST control) with ELK3; 1.12 fold enrichment (6-mer frequency, TF over GST control) with FEV; 1.17 fold enrichment (6-mer frequency, TF over GST control) in the assay with ETV5; 2.04 fold enrichment (6-mer frequency, TF over GST control) with HSF1. For the same sequence, the binding signal with SPIC is 1.22 fold enrichment (6-mer frequency, TF over GST control); in the assay with ELF4, 1.15 fold enrichment (6-mer frequency, TF over GST control); with ELK4 it was 1.03 fold enrichment (6-mer frequency, TF over GST control); in the assay with ETV2, 1.19 fold enrichment (6-mer frequency, TF over GST control); with ELF3 it was 1.2 fold enrichment (6-mer frequency, TF over GST control); with CRX it was 1.35 fold enrichment (6-mer frequency, TF over GST control). The binding signal with ETV1 is 1.13 fold enrichment (6-mer frequency, TF over GST control).
